Measurements reported in the antibiotic and cytotoxicity screens of Wong et al. (2023).
About 3,300 (8.5%) of roughly 39,000 compounds were called active. Only a selection was taken, and actives are over-represented in it overall.

System: HepG2
Test: cytotoxicity call (relative viability < 0.9)
Details: 10 µM

| Compound | cytotoxicity call |
| --- | --- |
| Cc1ccc(S(=O)(=O)N(C)C[C@@H]2OCCCC[C@H](C)Oc3ccc(NC(=O)Nc4cccc5ccccc45)cc3C(=O)N([C@H](C)CO)C[C@@H]2C)cc1 | inactive |
| C[C@H](CO)N1C[C@H](C)[C@@H](CN(C)C(=O)CCN2CCCCC2)Oc2ncc(C#Cc3ccccc3)cc2C1=O | inactive |
| C[C@@H]1CCCCO[C@H](CN(C)C(=O)Nc2ccc(C(F)(F)F)cc2)[C@@H](C)CN([C@H](C)CO)C(=O)c2cc(NC(=O)Nc3ccccc3)ccc2O1 | inactive |
| Cc1ccc(S(=O)(=O)Nc2ccc3c(c2)CC(=O)N([C@H](C)CO)C[C@@H](C)[C@H](CN(C)Cc2ccncc2)O3)cc1 | inactive |
| C[C@@H]1CCCCO[C@H](CN(C)C(=O)Nc2ccccc2)[C@H](C)CN([C@@H](C)CO)C(=O)c2cc(NC(=O)Nc3ccc(C(F)(F)F)cc3)ccc2O1 | inactive |
| C[C@]1(C(=O)NCc2ccccc2)c2ccccc2C(=O)N(Cc2ccccc2)[C@H]1c1ccc(COC(=O)NCCCCCC(=O)NO)cc1 | inactive |
| CC(=O)N1CCC(C(=O)N2CCC(n3cc(C(C)(C)N)nn3)CC2)CC1 | inactive |
| C[C@@H]1CN([C@@H](C)CO)C(=O)c2cc(NC(=O)C3CC3)ccc2O[C@@H]1CN(C)C(=O)Nc1ccc2c(c1)OCO2 | inactive |
| COCC(=O)N1C[C@H](C)[C@H](OC)CN(C)C(=O)c2ccc(NC(=O)c3ccc(OC)cc3)cc2OC[C@@H]1C | inactive |
| COc1ccc2c3c([nH]c2c1)[C@H](CO)N(C[C@]13CCN(CC1)C(=O)Nc1ccccc1)C(=O)Nc1ccc(cc1)F | active |
| C[C@@H]1CN([C@@H](C)CO)C(=O)Cc2cc(NC(=O)Nc3ccc(C(F)(F)F)cc3)ccc2O[C@@H]1CN(C)CC1CCCCC1 | active |
| O=C(N/N=C/c1ccc(CO)o1)c1ccccn1 | inactive |
| C[C@@H]1CN([C@@H](C)CO)C(=O)c2cc(NC(=O)Nc3cccc4ccccc34)ccc2O[C@@H]1CN(C)Cc1ccc(-c2ccccc2)cc1 | inactive |
| COCC#Cc1cnc2c(c1)C(=O)N([C@H](C)CO)C[C@@H](C)[C@@H](CN(C)C(=O)CCN1CCCCC1)O2 | inactive |
| CCS(=O)(=O)NCC[C@@H]1CC[C@H](NC(=O)Cc2ccccn2)[C@@H](CO)O1 | inactive |
| COc1ccc(S(=O)(=O)N(C)C[C@@H]2Oc3ncc(C#Cc4ccc(OC)c(OC)c4)cc3C(=O)N([C@H](C)CO)C[C@@H]2C)cc1 | active |
| COc1ccc(NC(=O)Nc2ccc3c(c2)C(=O)N([C@@H](C)CO)C[C@H](C)[C@H](CN(C)C(=O)C2CCCCC2)OCCCC[C@H](C)O3)cc1 | active |
| C[C@H](CO)N1C[C@H](C)[C@@H](CN(C)Cc2ccc(Oc3ccccc3)cc2)Oc2ccc(NC(=O)Nc3cccc4ccccc34)cc2C1=O | inactive |
| CCN(CC)CCNc1ccc(COc2ccccc2/C=C(C)/C=C/C(=O)NO)c2sc3ccccc3c(=O)c12 | inactive |
| COC(=O)/C=C/C(=O)OC | inactive |
| COc1ccc2c3c([nH]c2c1)[C@H](CO)N(C[C@]13CCN(CC1)Cc1cc(ccc1F)F)C(=O)Nc1ccc(cc1)F | inactive |
| C[C@H](CO)N1C[C@H](C)[C@H](CN(C)S(=O)(=O)c2ccc(F)cc2)Oc2ccc(NC(=O)c3ccncc3)cc2CC1=O | inactive |
| O=C(Nc1cccnc1)c1nc2ncccn2n1 | inactive |

| Compound | cytotoxicity call |
| --- | --- |
| Cc1ccc(OC[C@@H](O)CN)c(C)c1 | inactive |
| CCOc1nc2cccc(C(=O)OCc3oc(=O)oc3C)c2n1Cc1ccc(-c2ccccc2-c2noc([O-])n2)cc1.[K+] | inactive |
| COCC#Cc1ccc2c(c1)O[C@H](CN(C)S(=O)(=O)c1ccc(C)cc1)[C@@H](C)CN([C@@H](C)CO)S2(=O)=O | inactive |
| COc1ccc(S(=O)(=O)N2C[C@@H](O)COC[C@@H]3O[C@@H](CC(=O)N[C@@H]4CCN(Cc5ccccc5)C4)CC[C@H]32)cc1 | inactive |
| C[C@@H]1CCCCO[C@@H](CN(C)CC2CCCCC2)[C@H](C)CN([C@@H](C)CO)C(=O)c2cc(NC(=O)Nc3ccc(C(F)(F)F)cc3)ccc2O1 | active |
| C[C@@H]1CN([C@H](C)CO)S(=O)(=O)c2ccc(C#CC3(O)CCCC3)cc2O[C@@H]1CN(C)C(=O)Nc1ccccc1 | active |
| C[C@@H]1CN([C@@H](C)CO)S(=O)(=O)c2ccc(C#Cc3cccc(F)c3)cc2O[C@@H]1CN(C)S(=O)(=O)c1ccccc1F | inactive |
| COc1ccc([Si](C)(C)[C@H]2[C@H](CC(=O)N3Cc4ccccc4C[C@H]3CO)O[C@@]3(C(=O)N(Cc4ccc(N5C(=O)c6cccc7cccc5c67)cc4)c4ccccc43)[C@@H]2C)cc1 | inactive |
| COc1ccc(NC(=O)Nc2ccc3c(c2)C(=O)N([C@H](C)CO)C[C@H](C)[C@@H](CN(C)CC2CC2)OCCCC[C@H](C)O3)cc1 | inactive |
| C[C@@H]1CCCCO[C@H](CN(C)C(=O)Nc2ccc(F)cc2)[C@@H](C)CN([C@H](C)CO)C(=O)c2cc(NS(=O)(=O)c3ccc(F)cc3)ccc2O1 | inactive |
| C[C@@H]1CCCCO[C@@H](CN(C)S(=O)(=O)c2ccc(Cl)cc2)[C@H](C)CN([C@H](C)CO)C(=O)c2cc(NC(=O)Nc3ccc(C(F)(F)F)cc3)ccc2O1 | inactive |
| C[C@@H]1CCCCO[C@H](CN(C)S(=O)(=O)c2ccc(Cl)cc2)[C@H](C)CN([C@@H](C)CO)C(=O)c2cc(NC(=O)Nc3ccc4c(c3)OCO4)ccc2O1 | active |
| CC(C)(C)Oc1ccc(O)cc1 | inactive |
| c1ccc(-c2nc(-c3cccs3)[nH]c2-c2ccccc2)cc1 | inactive |
| C[C@H](CO)N1C[C@H](C)[C@@H](CN(C)S(=O)(=O)c2ccccc2)Oc2ccc(NS(=O)(=O)c3ccccc3)cc2C1=O | inactive |
| c1ccc(-c2cccs2)nc1 | inactive |
| C[C@H](CO)N1C[C@H](C)[C@H](CN(C)Cc2ccc(Cl)c(Cl)c2)Oc2ccc(NS(=O)(=O)c3cccs3)cc2C1=O | inactive |
| CCc1nc2ccc(C(=O)Nc3cc(-c4ccccc4)ccc3OC)cn2c1N(C)C(=O)c1cccc(OC)c1 | inactive |
| C[C@@H]1CN([C@@H](C)CO)C(=O)c2cccc(NC(=O)Nc3ccc(F)cc3)c2O[C@@H]1CN(C)Cc1ccc(Cl)c(Cl)c1 | inactive |
| C[C@H]1CN([C@@H](C)CO)C(=O)Cc2cc(NS(C)(=O)=O)ccc2O[C@@H]1CN(C)S(=O)(=O)c1cccs1 | inactive |
| C[C@H]1CN([C@@H](C)CO)C(=O)Cc2cc(NC(=O)CCN3CCOCC3)ccc2O[C@H]1CN(C)S(=O)(=O)c1ccccc1 | inactive |
| C[C@@H]1CCCCO[C@@H](CN(C)Cc2ccc(C(F)(F)F)cc2)[C@H](C)CN([C@H](C)CO)C(=O)c2cc(NC(=O)Nc3ccc(F)cc3)ccc2O1 | inactive |
| CC(C)(C)S(=O)N1Cc2cc(C(=O)N3CCN(Cc4ccccc4)CC3)nc(-c3cccc(C#CCC4CCCC4)c3)c2[C@H]1CCO (stereo partly specified) | active |

| Compound | cytotoxicity call |
| --- | --- |
| C[C@H](CO)N1C[C@H](C)[C@@H](CN(C)S(=O)(=O)c2ccc(F)cc2)Oc2ccc(NC(=O)C3CC3)cc2C1=O | inactive |
| Cc1cc(-c2ccc(NN=C3C=Cc4c(S(=O)(=O)O)cc(S(=O)(=O)O)c(N)c4C3=O)c(C)c2)ccc1NN=C1C=Cc2c(S(=O)(=O)O)cc(S(=O)(=O)O)c(N)c2C1=O | active |
| C[C@@H]1CN([C@@H](C)CO)C(=O)c2cc(NC(=O)Nc3ccccc3)ccc2O[C@@H](C)CCCCO[C@H]1CN(C)C(=O)Nc1ccc(C(F)(F)F)cc1 | inactive |
| C[C@@H]1CCCCO[C@@H](CN(C)S(C)(=O)=O)[C@@H](C)CN([C@H](C)CO)C(=O)c2cc(NS(C)(=O)=O)ccc2O1 | inactive |
| C[C@H](CO)N1C[C@H](C)[C@H](CN(C)S(=O)(=O)c2ccc(C#N)cc2)Oc2ncc(C#Cc3cccc(F)c3)cc2C1=O | inactive |
| C[C@H]1CCCCO[C@@H](CN(C)C(=O)c2ccncc2)[C@@H](C)CN([C@@H](C)CO)C(=O)c2cc(NC(=O)NC3CCCCC3)ccc2O1 | inactive |
| C[C@H](CO)N1C[C@H](C)[C@H](CN(C)S(=O)(=O)c2ccc(F)cc2)Oc2ncc(C#Cc3ccc(F)cc3)cc2C1=O | active |
| C[C@@H]1CN([C@@H](C)CO)C(=O)c2cc(NC(=O)Nc3ccc(C(F)(F)F)cc3)ccc2O[C@@H]1CN(C)Cc1ccc(Cl)c(Cl)c1 | active |
| C[C@@H](N)c1nc2c(s1)CCCC2 | inactive |
| C[C@@H]1CCCCO[C@@H](CN(C)Cc2ccc(C(F)(F)F)cc2)[C@@H](C)CN([C@H](C)CO)C(=O)c2cc(NS(=O)(=O)c3ccccc3)ccc2O1 | active |
| C[C@H]1CCCCO[C@H](CN(C)Cc2ccc3c(c2)OCO3)[C@@H](C)CN([C@@H](C)CO)C(=O)c2cc(NS(=O)(=O)c3ccc(F)cc3)ccc2O1 | inactive |
| COc1ccc(CN(C)C[C@@H]2OCCCC[C@H](C)Oc3ccc(NS(=O)(=O)c4ccc(F)cc4)cc3C(=O)N([C@H](C)CO)C[C@@H]2C)cc1 | active |
| O=C(C[C@H]1CC[C@@H]2[C@H](COC[C@H](O)CN2C(=O)c2cccnc2)O1)NCc1ccc(-c2ccccc2)cc1 | inactive |
| C[C@H](CO)N1C[C@H](C)[C@H](CN(C)Cc2ccc(C(=O)Nc3ccccc3N)cc2)Oc2ccc(NC(=O)NC3CCCCC3)cc2CC1=O | inactive |
| C[C@@H]1CN([C@@H](C)CO)C(=O)c2cccc(NC(=O)C3CCCCC3)c2O[C@@H]1CN(C)Cc1ccc(C(F)(F)F)cc1 | inactive |
| C/C(C[P+](c1ccccc1)(c1ccccc1)c1ccccc1)=N\NC(=O)CCCCCC(=O)Nc1ccccc1O | inactive |
| COCC#Cc1ccc2c(c1)O[C@H](CN(C)C(=O)Nc1ccccc1F)[C@H](C)CN([C@H](C)CO)S2(=O)=O | inactive |
| C[C@@H]1CN([C@H](C)CO)C(=O)c2cc(NC(=O)c3ccccc3)ccc2O[C@@H](C)CCCCO[C@H]1CN(C)Cc1ccc2c(c1)OCO2 | active |
| CNCCC(Oc1cccc2ccccc12)c1cccs1.Cl (stereo unspecified) | active |
| CO[C@H]1CN(C)C(=O)c2cc(NC(=O)Nc3ccccc3F)ccc2OC[C@@H](C)N(CCC(F)(F)F)C[C@@H]1C | inactive |
| CC(=O)Nc1cc(C(C)C)c(C(C)C)cc1C(C)C | inactive |
| COc1ccc(S(=O)(=O)Nc2ccc3c(c2)C(=O)N([C@H](C)CO)C[C@@H](C)[C@H](CN(C)Cc2ccc(Cl)c(Cl)c2)OCCCC[C@@H](C)O3)cc1 | active |
| CC(C)NC(=O)Nc1cccc2c1O[C@H](CN(C)S(=O)(=O)c1ccc(Cl)cc1)[C@H](C)CN([C@@H](C)CO)C2=O | inactive |
